Compounds with a hit are over-represented: about 2.8% of the library has one in this group of screens.
POLB inh – blocks human DNA polymerase beta activity; P06746; Pol beta primer extension/strand displacement, fluorescence kinetic; Potency, µM (highest dose often 114 µM), without a hit: at the top dose activity change, negative = inhibition, usual class: inhibitors; hit rate 1.3% among 340,000; AID 485314; note: potency is the fitted concentration of half-maximal effect; % is set by controls: 0 for no effect and ±100 for the full control effect
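Pol beta (10 nM) and compounds were preincubated 15 min at room temperature, then 50 nM substrate (final) started primer extension/strand displacement. Reads were taken at 0 and 10 min; concentration-response data were fitted to a four-parameter Hill equation.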
PI4K2A inh – PI4K2A (human) kinase inhibition. Q9BTU6. purified PI4K2A, ADP-Glo luminescence, 1 h; hits give low values. activity change, negative = inhibition, % at 76.9 µM. hit rate 0.13% among 420,000. AID 1346378; in the data active = activity change below about -50%; inconclusive = mostly about -30% to -49%;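 note: -100% = wells without enzyme as full effect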
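ADP-Glo luminescence measured ADP generated by PI4K2A enzyme (4 ug/mL before mixing) with 1.2 mM PI substrate (pre-mix) and 300 microM ATP (pre-mix). Tris pH7.5 buffer with MgCl2, Triton X-100; 1 h reaction at ambient temperature.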
Pol iota inh – inhibitors of human DNA polymerase iota | Q9UNA4 | Pol iota fluorescent replication assay, 10 min | Potency, µM (top dose mostly 115 µM), inactives show at the highest dose activity, negative = inhibition, most hits filed as inhibitors | hit rate 1% among 390,000 | AID 588590; note: potency is the fitted concentration of half-maximal effect
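Pol iota at 10 nM preincubated 15 min with compounds at room temperature; reaction started with fluorescent substrate, 50 nM final. Fluorescence read kinetically at 0 and 10 min; buffer-only wells as negative control.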
Pol kappa inh – DNA polymerase kappa (human) inhibition; hit rate 0.53% among 400,000; purified Pol kappa, fluorescent DNA synthesis assay, 10 min; Q9UBT6; Potency, µM (titrated, usually from 107 µM), without a hit: at the top dose activity, negative = inhibition, hits mostly inhibitors; note: potency is the fitted concentration of half-maximal effect; % is set by controls: 0 for no effect and ±100 for the full control effect
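Here, compound and 10 nM enzyme are combined for 15 min at room temperature; adding 50 nM substrate (final) starts DNA synthesis, tracked by fluorescence at 0 and 10 min against buffer-only wells.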
Pol eta inh – inhibitors of human DNA polymerase eta. Q9Y253. hit rate 1.2% among 390,000. Potency, µM (titrated, usually from 114 µM), for inactives: at the highest dose activity change, negative = inhibition, usual class: inhibitors. recombinant Pol eta, fluorescent DNA replication assay; note: potency is the fitted concentration of half-maximal effect; % is set by controls: 0 for no effect and ±100 for the full control effect
Target sequence (Q9Y253 whole entry, looked up): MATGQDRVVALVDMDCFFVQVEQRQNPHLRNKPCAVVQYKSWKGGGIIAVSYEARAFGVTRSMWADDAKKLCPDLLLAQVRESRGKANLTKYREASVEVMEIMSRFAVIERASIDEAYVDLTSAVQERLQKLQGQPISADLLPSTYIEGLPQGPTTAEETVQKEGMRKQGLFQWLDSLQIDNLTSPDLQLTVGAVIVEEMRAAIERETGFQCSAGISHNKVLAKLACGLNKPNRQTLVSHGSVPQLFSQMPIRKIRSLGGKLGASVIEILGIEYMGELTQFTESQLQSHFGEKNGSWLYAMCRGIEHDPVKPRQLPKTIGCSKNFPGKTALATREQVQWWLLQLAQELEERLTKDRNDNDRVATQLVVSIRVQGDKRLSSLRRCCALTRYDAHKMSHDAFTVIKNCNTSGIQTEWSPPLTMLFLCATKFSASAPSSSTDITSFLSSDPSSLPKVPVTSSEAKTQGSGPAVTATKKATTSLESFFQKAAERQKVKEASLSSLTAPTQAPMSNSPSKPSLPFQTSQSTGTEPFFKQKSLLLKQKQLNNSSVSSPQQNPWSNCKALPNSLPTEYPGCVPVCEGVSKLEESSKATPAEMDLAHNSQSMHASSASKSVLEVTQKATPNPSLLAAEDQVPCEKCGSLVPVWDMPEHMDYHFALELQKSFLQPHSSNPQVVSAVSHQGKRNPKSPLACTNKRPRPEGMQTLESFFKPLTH
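Fluorescent replication assay: 50 nM final substrate added after a 15 min room-temperature compound preincubation with 10 nM enzyme. Signal taken at 0 min and again at 10 min.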
PI5P4K alpha inh – blocks human PI5P4K alpha kinase activity; P48426; PI5P4Kalpha enzyme, ADP-Glo luminescence, 60 min; hits give low values; max response, %; hit rate 1.2% among 330,000; AID 652105; active = max response of -50% or lower; inconclusive = between -30% and -50%; inactive = -30% or higher; note: value at the top dose of about 77 µM; % is set by controls: 0 for no effect and ±100 for the full control effect
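Single end-point luminescence (ADP-Glo) quantified ADP from PI5P4Kalpha turnover; ATP 5 microM final, 1 h at RT, 0.1% CHAPS and 0.28 mM EGTA in HEPES pH 7.4.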
ADP-Glo counter – interferes with ADP-Glo detection without enzyme present. shares compounds with PI5P4K alpha inh. Potency, µM (top dose mostly 76.9 µM), without a hit: top-dose activity change, negative = inhibition, usual class: inhibitors. 1,100 tested, under 10 active. ADP-Glo detection counter-screen, luciferase luminescence, no enzyme. AID 743285
* = called active by the depositor; ! = not confirmed by another sample; [ ] = another dose, or the depositor's remark. Unless noted, calls come from the whole dose curve; as a rule, active = well fitted curve in the direction sought with a large enough effect; inconclusive = small, poorly fitted or top-dose-only effect, or another doubt; inactive = no such curve, though single readings can be large; an effect the other way counts as inactive or inconclusive.

Cc1cc(N2CCN(CCO)CC2)n2nc(C)nc2n1 was read as PI4K2A inh 1.2.
`CCCCC(=O)N(Cc1ccc2c(c1)OCO2)Cc1nc2ccccc2c(=O)[nH]1` gave POLB inh -0.3%, PI4K2A inh -19.7, Pol iota inh 81.8%, Pol kappa inh -3.0%, Pol eta inh -9.7%, PI5P4K alpha inh -53.5* and ADP-Glo counter -10.0%.
Screening Cc1cccc(S(=O)(=O)NC(=O)C2(C)CCN2C(=O)Cc2cc(F)ccc2F)c1 (stereo not drawn) returned PI4K2A inh -5.2, PI5P4K alpha inh -72.7* and ADP-Glo counter -8.0%.
For O=C(Nc1nc(-c2ccccn2)cs1)C1CC(=O)N(c2ccc3c(c2)OCCO3)C1 (stereo not drawn) the results were POLB inh 12.6µM*, PI4K2A inh -4.6, Pol iota inh 20µM*, Pol kappa inh inconclusive, Pol eta inh inconclusive, PI5P4K alpha inh -50.3* and ADP-Glo counter -4.1%.
`CN(C)C(CNC(=O)c1ccc([N+](=O)[O-])cc1Cl)c1ccco1` (stereo not drawn) gave POLB inh 0.3%, PI4K2A inh -2.9, Pol iota inh 21.7%, Pol kappa inh 4.6%, Pol eta inh -2.6% and PI5P4K alpha inh -0.5.
CC(=O)NC(c1cccs1)c1cc([N+](=O)[O-])c2cccnc2c1O (stereo not drawn) was read as POLB inh 41.8%, PI4K2A inh -12.2, Pol iota inh 43.2%, Pol kappa inh -5.1%, Pol eta inh inconclusive, PI5P4K alpha inh -72.6* and ADP-Glo counter 3.7%.
Screening O=C(Nc1nnc(-c2ccncc2)o1)c1ccccc1 returned POLB inh 12.3%, PI4K2A inh -3.9, Pol iota inh 61.4%, Pol kappa inh -1.9%, Pol eta inh -18.0%, PI5P4K alpha inh -83.8* and ADP-Glo counter -7.0%.
`CC(=O)OCC(=O)[C@@]1(O)CCC2C3CCC4=CC(=O)CC[C@]4(C)C3=CC[C@@]21C` (stereo partly drawn) gave Pol kappa inh 4.5%[19.4 µM].
Screening c1coc(-c2ccc3nncn3c2)c1 returned PI4K2A inh inconclusive, PI5P4K alpha inh -73.4* and ADP-Glo counter -12.5%.
For CCOC(=O)c1nn(-c2ccccc2C)c(=O)c2c(N)scc12 the results were POLB inh -25.5%, PI4K2A inh -17.2, Pol iota inh inconclusive, Pol kappa inh -8.9%, Pol eta inh -3.9% and PI5P4K alpha inh inconclusive.
`Fc1ccc(CNc2nc3c(-c4ccc(F)cc4)nnn3c3ccccc23)cc1` gave POLB inh 7.4%, PI4K2A inh -2.9, Pol iota inh 46.0%, Pol kappa inh 2.3% and Pol eta inh -13.8%.
CCCC#Cc1ccc(CC[C@H]2O[C@H]3CC[C@@H](CO)O[C@H]3C[C@H]2NC(=O)CN2CCOCC2)cc1 was read as PI4K2A inh -4.8.
For N#Cc1c(-c2ccc(Cl)cc2Cl)nc2n(c1=O)CCS2 the results were POLB inh inconclusive, PI4K2A inh -4.5, Pol iota inh inconclusive, Pol kappa inh -16.1%, Pol eta inh inconclusive, PI5P4K alpha inh -54.2* and ADP-Glo counter 1.8%.
For CC(C)NC(=O)c1ccc2c3n(nc2c1)-c1ccccc1CO3 the results were POLB inh 2.4%, PI4K2A inh -62.6*, Pol iota inh 31.8%, Pol kappa inh -5.6%, Pol eta inh -18.3%, PI5P4K alpha inh -51.8* and ADP-Glo counter inconclusive.
`CCOc1ccc(CCNS(=O)(=O)c2cn(C)cn2)cc1OCC` gave POLB inh 11.9%, PI4K2A inh -2.3, Pol iota inh inconclusive, Pol kappa inh inconclusive, Pol eta inh -4.2%, PI5P4K alpha inh -25.6 and ADP-Glo counter 0.3%.
`CCN1CCN(Cc2ccc(NC(=O)c3cc(NC(=O)c4cc5cccc(OC)c5o4)cc(OC)c3)cc2C(F)(F)F)CC1` gave POLB inh 1.1%, PI4K2A inh -5.8, Pol iota inh 30.8%, Pol kappa inh 11.9%, Pol eta inh -11.1%, PI5P4K alpha inh -61.5*! and ADP-Glo counter 7.0%.
Screening CCc1nnc(NC(=O)c2ccc(S(=O)(=O)N3CCCC3)cc2)s1 returned POLB inh -16.7%, PI4K2A inh -5.4, Pol iota inh 101.4%, Pol kappa inh 6.2%, Pol eta inh -18.0% and PI5P4K alpha inh -6.2.
For CC(C)(C)NC(=O)C(c1ccc(C#N)cc1)n1c(=O)c(-c2ccco2)nc2ccccc21 (stereo not drawn) the results were PI4K2A inh -13.9, PI5P4K alpha inh -56.8* and ADP-Glo counter 2.1%.
Screening COc1cc(NC2=Nc3cccc4cccc2c34)cc(OC)c1OC returned POLB inh -2.6%, PI4K2A inh 1.5, Pol iota inh 0.7%, Pol kappa inh -15.0%, Pol eta inh -24.4%, PI5P4K alpha inh -50.3* and ADP-Glo counter -3.4%.
COc1ccc(Cc2c(-c3ccco3)nc3ccc(Br)cn23)c(C)c1 was read as PI4K2A inh inconclusive, PI5P4K alpha inh -59.7* and ADP-Glo counter -6.0%.
For CCC(=O)c1ccc2c(c1)N(CCCN1CCN(CCO)CC1)c1ccccc1S2 the results were Pol kappa inh -0.2%[19.4 µM].
For CCN(CC)S(=O)(=O)c1ccc(C(=O)Nc2nnc(NC(=S)Nc3ccccc3)s2)cc1 the results were POLB inh 7.3%, PI4K2A inh -0.3, Pol iota inh 13.1%, Pol kappa inh -8.1%, Pol eta inh -4.9%, PI5P4K alpha inh -58.8* and ADP-Glo counter 5.9%.
`O=C(O)CCC(=O)Nc1ccc(N2CCCCC2)c(C(=O)O)c1` gave POLB inh -6.1%, PI4K2A inh 1.7, Pol iota inh 12.1%, Pol kappa inh -8.3%, Pol eta inh -6.3% and PI5P4K alpha inh 2.7.
For COc1ccc(OC)c(/C=C/c2cc3ccccc3cn2)c1 the results were Pol iota inh -23.2% and Pol kappa inh -11.5%.
`COc1ccc(-c2cc(=O)oc3cc(OC(=O)C4CCCCC4)c(Cl)cc23)cc1` gave POLB inh 10.6%, PI4K2A inh -0.5, Pol iota inh 11.2%, Pol kappa inh 10.6%, Pol eta inh -11.0%, PI5P4K alpha inh -55.4* and ADP-Glo counter -4.6%.
`Cn1cc(Br)c(C(=O)Nc2sc3c(c2C#N)CCC3)n1` gave POLB inh 0.9%, PI4K2A inh 2.2, Pol iota inh 106.8%, Pol kappa inh -9.0%, Pol eta inh -9.0% and PI5P4K alpha inh -12.0.
Screening Cc1ccc(-c2csc(NC(=O)c3ccc(Br)cc3)c2C(=O)O)cc1 returned POLB inh 20.2%, PI4K2A inh -4.2, Pol iota inh 24.1%, Pol kappa inh 0.8%, Pol eta inh 50.1µM*, PI5P4K alpha inh -76.7* and ADP-Glo counter -0.1%.
